# “And” between values parts separate entries of the source, which are not always exact repeats. Identical values can stand only once. Compounds without any hit were thinned out: in the full panel of roughly 83,000, 20% have a hit.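 48-hour exposure, single concentration, 96-well plates; percent growth endpoint where 0 means no net growth. Active: below 10.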 A number with no mark means an inactive call. The source made the active and inactive calls.
# Test system: MDA-MB-468 breast
# Assay: NCI-60 one-dose screen, 48 h (100 = growth as untreated, 0 = no growth, -100 = all killed)
# Details: 10 µM unless noted
row,Structure (SMILES),growth
1,CC(=O)OC1CC2C(C)(C)CCC[C@]2(C)C2=C1C(O)=C(C(C)C)C(=O)C2=O (stereo not given in full),-49.5% (active)
2,C/C=C/CC(C)C(O)C1C(=O)NC(CC)C(=O)N(C)CC(=O)N(C)C(CC(C)C)C(=O)NC(C(C)C)C(=O)N(C)C(CC(C)C)C(=O)NC(C)C(=O)NC(C)C(=O)N(C)C(CC(C)C)C(=O)N(C)C(CC(C)C)C(=O)N(C)C(C(C)C)C(=O)N1C (stereo not given),4.57% (active)
3,CN(C)CCCn1c(=O)c2cc([N+](=O)[O-])ccc2c2cnc3[nH]ccc3c21,81.3%
4,CC(C)Sc1nc(-c2ccccc2)c(C#N)c(N2CCOCC2)n1,80.9%
5,OCC12CCCC(CO)(COC1)C2O (stereo not given),109%
6,CCCCCCCCCCCCCCCCCCOc1ccccc1CC(=O)NCC[N+]1(C)CCOCC1,13.7%
7,CN(C)CCN(C)c1ccc2ncc(C#Cc3cncc(C(=O)Nc4ccc(CN5CCN(C)CC5)c(C(F)(F)F)c4)c3)n2n1,84.8%
8,COc1ccc(S(=O)(=O)NCCCNc2nccc(-c3c(-c4cccc([N+](=O)[O-])c4)nc4sccn34)n2)cc1,16.2%
9,c1ccc2c(c1)Sc1ccccc1S2,93.7%
10,CC1(C)CC[C@]2(C(=O)N[C@H](CO)Cc3ccccc3)CC[C@]3(C)C(=CC[C@@H]4[C@@]5(C)CCCNC(C)(C)[C@@H]5CC[C@]43C)[C@@H]2C1,37.8%
11,CCOC(=O)C(=Cc1ccc(Br)cc1)C(=O)OCC,-73.3% (active)
12,Cc1nn(-c2cc(NC3CCC(O)CC3)c3c(=O)[nH]c(CCC(F)(F)F)cc3c2)c2c1C(=O)CC(C)(C)C2 (stereo not given),5.19% (active)
13,O=C1/C(=C/c2ccc([N+](=O)[O-])s2)Oc2cc(Cl)ccc21,-17.8% (active)
14,Brc1cnc2ccccc2c1,113%
15,c1ccc(CO[C@H]2CO[C@H]3[C@@H]2OC[C@H]3OCc2ccccc2)cc1,112%
16,COCCCOc1cc(C[C@@H](C[C@H](N)[C@@H](O)C[C@H](C(=O)NCC(C)(C)C(N)=O)C(C)C)C(C)C)ccc1OC,101%
17,Cc1ccc(C2=NN(c3ccc(S(=O)(=O)NC(=O)NCc4ccccc4)cc3)C(c3ccc(N(C)C)cc3)C2)c(C)c1 (stereo not given),49.4%
18,CC1Cc2c(N(C)C)ncnc2N(C)c2ccc(Cl)cc21 (stereo not given),28.7%
19,CC(/C=N/N1C(=O)c2ccccc2C1=O)c1ccccc1 (stereo not given),95.9%
20,COc1cc(C(=O)c2cnc(-c3c[nH]c4cccc(C)c34)[nH]2)cc(OC)c1OC,2% (active)

row,Structure (SMILES),growth
1,Cc1nc2n(c(=O)c1CCN1CCC(c3noc4cc(F)ccc34)CC1)CCC[C@@H]2O,100%
2,CCOc1nc(-c2ccccc2)cc2c(O)c(C(=O)N/N=C/c3ccc(O)cc3O)[nH]c(=O)c12,29.9%
3,CC[C@@]1(O)C(=O)OCc2c1cc1n(c2=O)Cc2c-1nc1ccccc1c2/C=N/OC(C)(C)C,-44.5% (active)
4,CCCCCC[C@@H](O)C/C=C\CCCCCCCC(=O)OCCOC,104%
5,O=C(Nc1ccc2c(O)cc(S(=O)(=O)O)cc2c1)c1ccc([N+](=O)[O-])cc1,95.4%
6,COC(=O)c1cc(Nc2ccc(O)c3c2C(=O)c2c([N+](=O)[O-])ccc(O)c2C3=O)cc(C(=O)OC)c1,71.9%
7,COc1ccc(Oc2ccccc2NC(=O)CNC(=O)c2cccc3ccccc23)cc1,23.7% [5 µM]
8,NC(=O)c1c(NC(=O)c2ccc(F)cc2F)sc2c1CCC(=O)C2,81.7%
9,CCN(CC)Cc1c(-c2cccc(OC(F)(F)F)c2)[nH]c2ccc(N3CCCC3)cc2c1=O,93.1%
10,CCOc1cc(-c2ccc[nH]2)[nH]c1/C=C1\N=C(C)C(C(=O)OC)=C1C,-86.9% (active)
11,c1ccc(Cn2cc3c(c2)-c2nc(Nc4ccccc4)ncc2CC3)cc1,115% [100 µM]
12,CCCC[n+]1c(/C=C\c2c(OC)cc(OC)cc2OC)ccc2ccccc21,-31% (active)
13,N#Cc1cccc(/C=C(/C(=O)c2ccccc2)c2ccccc2)c1,48.9%
14,[2H]c1cc2c(c([2H])c1F)/C(=C/c1[nH]c(C)c(C(=O)NCCN(CC)CC)c1C)C(=O)N2,118%
15,COc1cccc(/C=C/C(=O)Nc2cc(OC)c3c(c2)OCO3)c1,92.6%
16,Nc1nc(N)c2cc(S(=O)(=O)c3ccccc3)ccc2n1,49.9% and 57.7%
17,O=C(CCN1C(=O)/C(=C/c2ccc(Cl)cc2)SC1=S)NCCCN1CCOCC1,100%
18,c1ccc(Nc2nnc(-c3cc(-c4cccnc4)n(-c4ccccc4)n3)s2)cc1,104%
19,Cn1cc(-c2nn3cc(-c4cccnc4)nc3s2)c2ccccc21,-2.67% (active)
20,Cc1nc2sc(C(=O)Nc3cccc(Cl)c3C)c(N)c2cc1C(=O)/C=C/c1ccccc1,4.69% (active)

# Reference: PubChem BioAssay (NCI)
